Assay results as given in PubChem BioAssay AID1159580 (chemical genetic matrix, 2015).
Several values for one entry are separate records, joined by “and”; a condition that tells them apart may be missing. Equal values may be shown once. About 2,000 (36%) of roughly 5,500 compounds were called active. Inconclusive results (about 18%) are left out. Rule as the data show it: active = normalized growth mostly below about 0.91 (no sharp cut-off); inconclusive = no clear call, values can overlap the other calls; inactive = mostly above about 0.92. The list shows a part of the results.

Assay: chemical genetic growth profiling, strain panel (AID 1159580);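 also: tested at 20 µM; growth read once vehicle control cultures reached saturation at 30 °C; 1 = growth at the plate median or of vehicle wells; lower values mean less growth of the strain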
Conditions: S. cerevisiae deletion strains, growth OD

Measured: normalized growth

Cn1c(=O)c2[nH]cnc2n(C)c1=O
inactive: locus YAL013W, strain DEP1, active compounds read low 0.996 | locus YAL021C, strain ccr4, active compounds read low 1.03 | locus YAL026C, strain drs2, active compounds read low 1.03 | locus YAL030W, strain snc1, active compounds read low 1.02 | locus YAL040C, strain CLN3, active compounds read low 0.999 | locus YBL061C, strain skt5, active compounds read low 1.02 | locus YBR009C, strain hhf1, active compounds read low 1 | locus YBR021W, strain FUR4, active compounds read low 0.968 | locus YBR023C, strain chs3, active compounds read low 1.04 | locus YBR171W, strain sec66, active compounds read low 1.04 | locus YBR229C, strain ROT2, active compounds read low 0.983 | locus YBR231C, strain swc5, active compounds read low 1.02 | locus YBR279W, strain paf1, active compounds read low 1.02 | locus YCL011C, strain gbp2, active compounds read low 1.02 | locus YCL016C, strain dcc1, active compounds read low 1.04 | locus YCL029C, strain bik1, active compounds read low 0.966 | locus YCL061C, strain MRC1 (second series), active compounds read low 1 | locus YCL069W, strain vba3, active compounds read low 1 | locus YCR088W, strain abp1, active compounds read low 1.02 | locus YDL005C, strain med2, active compounds read low 1.02 | locus YDL035C, strain GPR1, active compounds read low 0.996 | locus YDL040C, strain nat1, active compounds read low 1.02 | locus YDL074C, strain BRE1, active compounds read low 1.02 | locus YDL101C, strain DUN1, active compounds read low 0.985 | locus YDL134C, strain PPH21, active compounds read low 0.985 | locus YDL185W, strain tfp1, active compounds read low 0.979 | locus YDL192W, strain arf1, active compounds read low 0.964 | locus YDR001C, strain nth1, active compounds read low 1.01 | locus YDR069C, strain doa4, active compounds read low 1.02 | locus YDR101C, strain arx1, active compounds read low 0.975 | locus YDR137W, strain rgp1, active compounds read low 1.04 | locus YDR150W, strain NUM1, active compounds read low 0.99 | locus YDR159W, strain sac3, active compounds read low 0.982 | locus YDR162C, strain NBP2, active compounds read low 1.01 | locus YDR195W, strain ref2 1.01 | locus YDR297W, strain sur2, active compounds read low 1.03 | locus YDR318W, strain mcm21, active compounds read low 0.976 | locus YDR334W, strain swr1, active compounds read low 1.02 | locus YDR335W, strain msn5, active compounds read low 1.04 | locus YDR388W, active compounds read low 0.975 | locus YDR392W, strain spt3, active compounds read low 1.05 | locus YDR502C, strain sam2, active compounds read low 1 | locus YEL003W, strain gim4, active compounds read low 0.997 | locus YEL037C, strain rad23, active compounds read low 1.02 | locus YEL061C, strain CIN8 (second series), active compounds read low 1.02 | locus YEL061C, strain CIN8, active compounds read low 0.989 | locus YER002W, strain NOP16, active compounds read low 0.993 | locus YER015W, strain faa2, active compounds read low 1.02 | locus YER016W, strain bim1, active compounds read low 1.02 | locus YER110C, active compounds read low 0.978 | locus YER111C, strain swi4, active compounds read low 1 | locus YER155C, strain BEM2 (second series), active compounds read low 1.02 | locus YER155C, strain BEM2, active compounds read low 0.992 | locus YER167W, strain BCK2, active compounds read low 0.988 | locus YFR010W, strain ubp6, active compounds read low 0.99 | locus YGL078C, strain dbp3, active compounds read low 0.987 | locus YGL086W, strain mad1, active compounds read low 0.989 | locus YGL167C, strain pmr1, active compounds read low 1.02 | locus YGL173C, strain kem1, active compounds read low 1.02 | locus YGL227W, strain vid30, active compounds read low 1.01 | locus YGL240W, strain doc1, active compounds read low 1.02 | locus YGL248W, strain PDE1, active compounds read low 0.99 | locus YGL253W, strain hxk2, active compounds read low 1.03 | locus YGR078C, strain PAC10, active compounds read low 0.992 | locus YGR135W, strain pre9, active compounds read low 0.976 | locus YGR229C, strain SMI1, active compounds read low 1.03 | locus YGR252W, strain gcn5, active compounds read low 1.05 | locus YHR013C, strain ard1, active compounds read low 1.05 | locus YHR027C, strain rpn1, active compounds read low 1.02 | locus YHR030C, strain SLT2, active compounds read low 0.984 and 0.992 | locus YHR079C, strain IRE1 (second series), active compounds read low 0.965 | locus YHR079C, strain IRE1, active compounds read low 0.988 | locus YHR094C, strain hxt1, active compounds read low 0.985 | locus YHR129C, strain ARP1, active compounds read low 0.995 | locus YHR142W, strain chs7, active compounds read low 1.05 | locus YHR200W, strain rpn10, active compounds read low 0.979 | locus YIL066C, strain RNR3, active compounds read low 0.989 | locus YIL073C, strain SPO22, active compounds read low 0.94 | locus YIL125W, strain kgd1, active compounds read low 0.983 | locus YIR030C, strain dcg1, active compounds read low 0.97 | locus YJL092W, strain hpr5, active compounds read low 1.01 | locus YJL095W, strain BCK1 (second series), active compounds read low 1.03 | locus YJL095W, strain BCK1, active compounds read low 1.01 and 0.99 | locus YJL115W, strain asf1, active compounds read low 1.03 | locus YJL129C, strain trk1, active compounds read low 1.04 | locus YJL134W, strain LCB3, active compounds read low 0.989 | locus YJL154C, strain vps35, active compounds read low 1.01 | locus YJL164C, strain tpk1, active compounds read low 1.01 | locus YJL166W, strain qcr8, active compounds read low 1.02 | locus YJL168C, strain set2, active compounds read low 0.978 | locus YJL187C, strain SWE1 (second series), active compounds read low 0.984 | locus YJL187C, strain SWE1, active compounds read low 1 | locus YJR043C, strain POL32, active compounds read low 0.997
